CCT chaperon mod: cytosolic chaperonin activity modulation. hit rate 0.3% among 360,000. purified chaperonin ATPase assay, HTRF ADP detection, 30 min. activity change, % (no concentration beside the values), hits read low; in the data active = activity change below about -30%; also: % is scaled to controls: 0 for no effect and ±100 for the full control effect
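Enzyme 40 or 20 nM (batch-dependent) in Tris pH 7.4/KCl/MgCl2/DTT; cpd 76 uM single point; ATP 10 uM; 30 min 37 °C; Transcreener ADP HTRF detection, 30 min RT; ratio 665/615.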
TDP43 rescue: rescues yeast growth from TDP-43 toxicity; Potency, µM (series often up to 46.1 µM), for inactives: at the top dose growth rescue (activation), hits mostly activators; TDP-43 expressing yeast growth rescue, BacTiter-Glo, 24 h; hit rate 1.8% among 410,000; also: potency is read from the fitted curve at half-maximal effect; % of control where 0% means no effect; nearly all actives have a fitted effect of over 50% in size
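Yeast expressing TDP-43 (pregrown in raffinose, seeded at OD600=0.02 in galactose medium) exposed to compounds 24 hr at 30 deg C. Growth read by BacTiter-Glo luminescence; rescue of toxicity appears as increased signal.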
MmCpn inh: blocks the Methanococcus maripaludis chaperonin Mm-Cpn. purified Mm-Cpn ATPase, ADP Transcreener TR-FRET. Potency, µM (series often up to 76.9 µM), for inactives: at the top dose activity, negative = inhibition, hits mostly inhibitors. hit rate 0.031% among 330,000. AID 504842; also: potency is read from the fitted curve at half-maximal effect; % is scaled to controls: 0 for no effect and ±100 for the full control effect; nearly all actives have a fitted effect of over 80% in size
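Measured: ADP formation by purified Mm-CPN. Conditions: 25 nM protein, 10 uM ATP, Tris pH 7.4 with Mg2+, K+ and DTT, 37°C for 30 min. Detection: Transcreener HTRF after 30 min at room temperature.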
FUS yeast rescue: FUS proteinopathy suppression in yeast | S. cerevisiae FUS-expressing, growth rescue, OD600, 24 h | Potency, µM (doses to about 76.6 µM), actives largely listed as activators | hit rate 0.24% among 390,000;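 also: potency is read from the fitted curve at half-maximal effect; plate controls were DMSO vehicle for no effect and reference control for full effect; nearly all actives have a fitted effect of over 55% in size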
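Toxicity suppression screen in FUS-yeast. Cells induced with 2% galactose, starting OD 0.005, treated 24hr at 30C with compounds at multiple final concentrations; growth by OD600.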
aSyn rescue: alpha-synuclein toxicity inhibition in yeast; hit rate 0.14% among 370,000; Potency, µM (top dose mostly 46.1 µM), for inactives: at the top dose growth rescue (activation), usual class: activators; Yeast expressing alpha-synuclein, growth rescue, BacTiter-Glo, 24 h; AID 652106; also: potency is read from the fitted curve at half-maximal effect; % of control where 0% means no effect; nearly all actives have a fitted effect of over 65% in size
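Galactose-induced alpha-syn yeast (OD600=0.02, raffinose-pregrown) + pinned cpd, 24 hr, 30 deg C; growth by BacTiter-Glo luminescence. Growth restoration scores as activation.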
Abeta yeast res: compounds reversing amyloid beta toxicity in yeast; hit rate 0.063% among 410,000; yeast expressing A-beta42, growth rescue, OD600, 48 h; response scale: 0% DMSO, 100% iron-clioquinol control; Potency, µM (top dose mostly 46.1 µM), usual class: activators; also: potency is read from the fitted curve at half-maximal effect; nearly all actives have a fitted effect of over 55% in size
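Yeast growth medium received pinned compounds, then yeast cells expressing toxic A-beta were added; plates incubated at 30 C for 48 hr. Growth read as absorbance at 600 nm, normalized to DMSO and equimolar FeCl3 plus clioquinol controls.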
Starred values were filed as active, the others as inactive; i = inactive; ? = inconclusive; nt = no result shown. This is a sample that favours compounds with a hit; in the whole collection about 2.3% have one here. Unless noted, calls follow the shape of the dose curve; as a rule, active = well fitted curve in the direction sought with a large enough effect; inconclusive = small, poorly fitted or top-dose-only effect, or another doubt; inactive = no such curve, though single readings can be large; an effect the other way counts as inactive or inconclusive.

SMILES	CCT chaperon mod	TDP43 rescue	MmCpn inh	FUS yeast rescue	aSyn rescue	Abeta yeast res
O=S(=O)(NCc1ccc(F)cc1)c1ccc(Br)cc1Br	2.8	22.4µM*	-5.6%	i	20µM*	i
CC(C)(C)NC(=O)C(c1ccc(C#N)cc1)n1c(=O)c(-c2cc3ccccc3[nH]2)nc2ccccc21 (stereo not given)	nt	25.6%	nt	?	12.6µM*	?
Nc1ccccc1Sc1ccccc1[N+](=O)[O-]	-1.7	17.8µM*	1.6%	nt	17.5%	i
Cc1ccc(-c2[nH]ncc2CNCc2ccc(CN(C)C)cc2)cc1	nt	nt	nt	nt	-0.5%	nt
CC(=O)OC[C@@H]1CN(Cc2ccccc2)C[C@H](n2cnc3c(N4CCN(c5ccccc5)CC4)ncnc32)O1	-0.6	17.8µM*	nt	i	0.4%	i
CN(C(=O)c1ccc(COc2ccccc2Cl)o1)c1ccccc1	2.7	10µM*	0.0%	i	-0.8%	i
COC(=O)[C@]12C[C@H](CC(=O)N3CCCCC3)C(=O)N(CCC3=CCCCC3)C1=C[C@H](C(C)C)O[C@@H]2C1CC1	nt	nt	nt	i	nt	nt
COc1ccc(Nc2nc(NCCO)nc(N3CCCC3)n2)cc1	nt	nt	nt	i	nt	i
O=C(CCc1ccccc1)Nc1sc2c(c1C(=O)O)CCCC2	0.5	-4.9%	nt	i	-4.2%	i
c1ccc(NC2=NCCN2CC2CCC2)cc1	0.8	14.8%	1.8%	i	2.2%	i
Cc1ccc2nc(NC(=O)CSc3nccn3Cc3ccc(Cl)cc3)sc2c1	nt	11.2µM*	nt	i	nt	i
CCOC(=O)CCCc1ccc(/C(C)=N/NC(N)=S)cc1	1.7	20µM*	-0.2%	i	-7.7%	?
COc1ccc2cc(C3(C)NC(=O)N(CC(=O)NCCC4=CCCCC4)C3=O)ccc2c1 (stereo not given)	-0.6	-19.4%	0.7%	i	-2.1%	i
O=[N+]([O-])c1ccc(Cn2cc(-c3cccc(C(F)(F)F)c3)nn2)cc1	-2.8	15.8µM*	-3.7%	i	20.5%	i
Cc1c(C(=O)N2CCN(Cc3ccc4c(c3)OCO4)CC2)sc2ncnc(N3CCN(c4ccccc4F)CC3)c12	-73.5*	5.4%	-4.5%	i	0.0%	i
O=C(NN=C1c2ccccc2-c2ccccc21)c1ccccc1	0.4	16.8%	1.0%	i	-3.7%	i
Clc1ccc(-c2nn3cnnc3s2)c(Cl)c1	1.5	17.8µM*	1.9%	i	3.8%	i
Nc1ccc2c(c1)C=C/C2=C\c1ccccc1	nt	nt	nt	nt	1.7%	nt
Cc1cc(C)c2[nH]c(O)c(N=NC(=S)NCC3CCCO3)c2c1 (stereo not given)	0.1	9.1%	0.0%	i	-1.6%	i
CCN(CC)c1ncnc2c1ncn2[C@H]1CN(Cc2ccc(-c3ccccc3)cc2)C[C@@H](CO)O1	-1.7	2.0%	nt	28.2µM*	?	i
O=C(Nc1ccc(F)cc1)c1ccc(CSc2ccccc2)o1	0.7	15.8µM*	0.2%	i	-11.9%	i
Cn1c(/C(C#N)=N/O)nc2ccccc21	0.2	12.9%	-0.9%	i	-0.7%	i
COc1ccc(C2CC(c3cccs3)=NN2C(=O)CSc2nc(=O)n3ccc(C)cc3n2)cc1 (stereo not given)	-46.4*	16.3%	?	?	1.2%	i
CC1(C)C2CCC1(C)C(OCCNCCOC(=O)Nc1ccccc1)C2 (stereo not given)	-39.7*	-5.0%	-4.0%	i	28.3%	i
O=C1C2C3CCC(C3)C2C(=O)N1CNc1ccccc1 (stereo not given)	-1.1	?	1.1%	nt	4.2%	i
CC(=O)Nc1cc(-c2cccc(C(=O)NCCN(C)C)c2)cn2c(-c3ccccc3)cnc12	-38.1*	-4.8%	nt	i	-4.1%	i
c1c[nH]c(CN2CCN(Cc3ncc[nH]3)CC2)n1	-1.3	3.98µM*	nt	nt	10.9%	i
CNc1ncnc2c1cnn2-c1ccc(C)c(C)c1	nt	11.2µM*	nt	i	nt	i
COc1cccc(CCc2ccccc2OCC(CN(C)C)OC(=O)CCC(=O)O)c1 (stereo not given)	nt	nt	nt	nt	1.3%	nt

Bioassay records (PubChem)
